Test results published in PubChem BioAssay (NCATS).
Records with an inconclusive call do not appear. Where a call stands in place of a potency, no number is given. Calls of active or inactive are those of the source. Calls follow the shape of the dose curve; as a rule, active = well fitted inhibition curve with a large enough effect; inconclusive = small, poorly fitted or top-dose-only effect; inactive = no such curve, though single readings can be large or run the other way.

The molecules below were run against Retinaldehyde dehydrogenase 3 (Homo sapiens) (UniProt P47895) (assay: qHTS for Inhibitors of the Aldehyde Dehydrogenase Family (ALDH1A3) Confirmatory screens (AID 2061311; also: nearly all actives have a fitted effect of over 60% in size)). Conditions: ALDH inhibition qHTS; series mostly up to 46 µM.
Potency is read from the fitted curve at half-maximal effect.

**Q.** Which Potency does the source give for `NC(=O)C1CCN(c2nc(-c3ccc(F)cc3)cs2)CC1` here?
**A.** Its Potency is “inactive”.

**Q.** For `O=C(CN1C(=O)CC(c2ccco2)Sc2ccccc21)Nc1ccccc1F` (stereo not drawn), which Potency is on record?
**A.** The Potency was “inactive”.

**Q.** Which Potency does the source give for `N#CN1CCC(NS(=O)(=O)c2ccc(F)cc2)CC1` here?
**A.** Its Potency is “inactive”.

**Q.** `O=C(/C=C/c1ccc([N+](=O)[O-])o1)Nc1cccc([S+](=O)([O-])Nc2ccccc2F)c1` was tested. Which Potency did it give?
**A.** The Potency was “inactive”.

**Q.** With `NC(=O)C1CCN(c2ncc(-c3cccc(N4CCOCC4)c3)s2)CC1` as the molecule, how does the Potency read?
**A.** The Potency was “inactive”.

**Q.** For `O=C1CCCC2=C1C(c1[nH]ncc1Cl)NC(=NCc1ncc[nH]1)N2` (stereo not drawn), which Potency is on record?
**A.** Its Potency is “inactive”.

**Q.** How did the Potency turn out when `CCOC(=O)C1CCN(c2nc(-c3ccc(Br)cc3)cs2)CC1` was run?
**A.** The Potency was “inactive”.

**Q.** Which Potency does the source give for `FC(F)(F)c1cc(-c2ccc(CNc3nc(-c4ccncc4)nc4ccccc34)cc2)ccn1` here?
**A.** The Potency was 2.52 µM (active).

**Q.** Which Potency does the source give for `Oc1cc(NCCc2cccnc2)cc2cccnc12` here?
**A.** Its Potency is 0.4 µM (active).

**Q.** Which Potency does the source give for `Brc1ccc(-c2csc(N3CCC(c4nn[nH]n4)CC3)n2)cc1` here?
**A.** Its Potency is “inactive”.

**Q.** Which Potency does the source give for `Cc1ccccc1C#Cc1ccc(CCC(=O)O)cc1` here?
**A.** The Potency was 10.1 µM (active).

**Q.** `Cc1cc(C=CC#N)cc(C)c1Nc1nc(Nc2ccc3c(c2)CCC3)c2[nH]cnc2n1` was tested. Which Potency did it give?
**A.** Its Potency is “inactive”.

**Q.** With `Cc1ccc2nc3sc(C(=O)N4CCN(C)CC4)cc3cc2c1` as the molecule, how does the Potency read?
**A.** The Potency was 22.5 µM (active).

**Q.** Which Potency does the source give for `Cc1c(P(=O)(c2ccccc2)c2ccccc2)c2ccccc2n1C` here?
**A.** The Potency was 7.12 µM (active).

**Q.** Which Potency does the source give for `Cc1c(C(=O)N(C)CC2CCCO2)[nH]c2c1C(=O)CC(c1ccco1)C2` (stereo not drawn) here?
**A.** The Potency was 15.9 µM (active).

**Q.** For `O=C1Nc2ccccc2/C1=C\c1ccc(O)c(F)c1`, which Potency is on record?
**A.** Its Potency is 15.8 µM (active).

**Q.** How did the Potency turn out when `NC(=O)C1CCN(c2ncc(-c3cccc(N4CCCC4)c3)s2)CC1` was run?
**A.** The Potency was 7.98 µM (active).

**Q.** `COc1ccc(C2=Nn3c(nnc3-c3ccccc3O)SC2)cc1` was tested. Which Potency did it give?
**A.** Its Potency is “inactive”.

**Q.** How did the Potency turn out when `O=C(Nc1cncc(NC(=O)c2cccs2)c1)c1cccs1` was run?
**A.** The Potency was 28.3 µM (active).

**Q.** For `N#Cc1cc(C2=Nc3ccc(Br)cc3NC(=O)C2)ccn1`, which Potency is on record?
**A.** The Potency was “inactive”.

**Q.** Which Potency does the source give for `COc1cc(O)c(C(CC(=O)N2CCCC(C(C)C)C2)c2ccc3c(c2)OCO3)c(OC)c1` (stereo not drawn) here?
**A.** The Potency was “inactive”.

The molecules below were run against Retinal dehydrogenase 2 (Homo sapiens) (UniProt O94788) (assay: qHTS for Inhibitors of the Aldehyde Dehydrogenase Family (ALDH1A2) Confirmation screens (AID 2061314; also: nearly all actives have a fitted effect of over 65% in size)). Conditions: ALDH1A2 enzyme inhibition qHTS confirmation; series mostly up to 45.9 µM.

**Q.** Which Potency does the source give for `NC(=O)N1CCN(c2nc(-c3ccc(Br)cc3)cs2)CC1` here?
**A.** The Potency was “inactive”.

**Q.** Which Potency does the source give for `Cc1cnc(-c2ccccc2C(C)C)nc1NCC1CN(c2cccnc2)C1` here?
**A.** The Potency was 2.52 µM (active).

**Q.** For `COc1cccc(-c2no[n+]([O-])c2C#N)c1`, which Potency is on record?
**A.** The Potency was 10.1 µM (active).

**Q.** For `Cc1cnc(-c2ccccc2C(C)O)nc1NCC1CCN(c2cccnc2)CC1` (stereo not drawn), which Potency is on record?
**A.** Its Potency is 12.7 µM (active).

**Q.** With `C[C@H]1[C@H](/C=C/c2ccc(-c3ccccc3C#N)cn2)[C@@H]2[C@@H](C)OC(=O)[C@@H]2C[C@@H]1C` as the molecule, how does the Potency read?
**A.** Its Potency is “inactive”.

**Q.** `CCOc1ccccc1-c1nnc2n1N=C(c1cccc(OC)c1)CS2` was tested. Which Potency did it give?
**A.** Its Potency is “inactive”.

**Q.** For `O=C(Nc1cncc(O)c1)c1cccs1`, which Potency is on record?
**A.** The Potency was 2.25 µM (active).

**Q.** For `O=C1CC(c2ccccc2)CC2=C1C1(CCCC1)N=C(Nc1nc3ccccc3o1)N2` (stereo not drawn), which Potency is on record?
**A.** Its Potency is “inactive”.

**Q.** With `CC(=O)N1CCN(c2ccc(NCc3ccc(C)cc3)cc2)CC1` as the molecule, how does the Potency read?
**A.** The Potency was 11.3 µM (active).

**Q.** Which Potency does the source give for `CC(=O)NC(c1ccco1)c1cc(Cl)c2ccc(N3CCCCC3)nc2c1O` (stereo not drawn) here?
**A.** The Potency was 1.59 µM (active).

**Q.** Which Potency does the source give for `N#CC1CCN(c2nc(-c3ccc(Br)cc3)cs2)CC1` here?
**A.** Its Potency is “inactive”.

**Q.** For `CS(=O)(=O)c1ccc(C(=O)OCC(=O)N2Cc3ccccc3C2)cc1[N+](=O)[O-]`, which Potency is on record?
**A.** The Potency was 7.98 µM (active).

**Q.** Which Potency does the source give for `CN1CCN(c2cccc(CNc3nn4c(=O)c5ccccc5nc4s3)c2)CC1` here?
**A.** Its Potency is 25.2 µM (active).

**Q.** With `Clc1ncoc1-c1c[nH]c2ccccc12` as the molecule, how does the Potency read?
**A.** Its Potency is “inactive”.

**Q.** `C#Cc1nc(Nc2cccc(Cl)c2)nc(NC2CCCC2)n1` was tested. Which Potency did it give?
**A.** The Potency was 8.91 µM (active).

**Q.** For `O=C1c2ccccc2NC(c2ccc(-c3ccccc3F)o2)N1O` (stereo not drawn), which Potency is on record?
**A.** The Potency was 25.2 µM (active).

**Q.** How did the Potency turn out when `NC(=O)C1CCN(c2nc(-c3ccc(F)cc3)cs2)CC1` was run?
**A.** The Potency was “inactive”.

**Q.** `O=C(CN1C(=O)CC(c2ccco2)Sc2ccccc21)Nc1ccccc1F` (stereo not drawn) was tested. Which Potency did it give?
**A.** The Potency was “inactive”.

**Q.** Which Potency does the source give for `N#CN1CCC(NS(=O)(=O)c2ccc(F)cc2)CC1` here?
**A.** Its Potency is “inactive”.

**Q.** Which Potency does the source give for `O=C(/C=C/c1ccc([N+](=O)[O-])o1)Nc1cccc([S+](=O)([O-])Nc2ccccc2F)c1` here?
**A.** The Potency was 7.98 µM (active).

**Q.** `NC(=O)C1CCN(c2ncc(-c3cccc(N4CCOCC4)c3)s2)CC1` was tested. Which Potency did it give?
**A.** The Potency was “inactive”.

**Q.** Which Potency does the source give for `O=C1CCCC2=C1C(c1[nH]ncc1Cl)NC(=NCc1ncc[nH]1)N2` (stereo not drawn) here?
**A.** Its Potency is “inactive”.

**Q.** `CCOC(=O)C1CCN(c2nc(-c3ccc(Br)cc3)cs2)CC1` was tested. Which Potency did it give?
**A.** The Potency was “inactive”.

**Q.** `FC(F)(F)c1cc(-c2ccc(CNc3nc(-c4ccncc4)nc4ccccc34)cc2)ccn1` was tested. Which Potency did it give?
**A.** Its Potency is 10 µM (active).

**Q.** How did the Potency turn out when `Oc1cc(NCCc2cccnc2)cc2cccnc12` was run?
**A.** The Potency was “inactive”.

**Q.** `Brc1ccc(-c2csc(N3CCC(c4nn[nH]n4)CC3)n2)cc1` was tested. Which Potency did it give?
**A.** The Potency was “inactive”.

**Q.** Which Potency does the source give for `Cc1ccccc1C#Cc1ccc(CCC(=O)O)cc1` here?
**A.** The Potency was “inactive”.

**Q.** With `Cc1cc(C=CC#N)cc(C)c1Nc1nc(Nc2ccc3c(c2)CCC3)c2[nH]cnc2n1` as the molecule, how does the Potency read?
**A.** Its Potency is “inactive”.

**Q.** For `Cc1ccc2nc3sc(C(=O)N4CCN(C)CC4)cc3cc2c1`, which Potency is on record?
**A.** Its Potency is 10.1 µM (active).

**Q.** Which Potency does the source give for `Cc1c(P(=O)(c2ccccc2)c2ccccc2)c2ccccc2n1C` here?
**A.** Its Potency is “inactive”.

**Q.** How did the Potency turn out when `Cc1c(C(=O)N(C)CC2CCCO2)[nH]c2c1C(=O)CC(c1ccco1)C2` (stereo not drawn) was run?
**A.** Its Potency is 12.7 µM (active).

**Q.** Which Potency does the source give for `O=C1Nc2ccccc2/C1=C\c1ccc(O)c(F)c1` here?
**A.** Its Potency is 5.65 µM (active).

**Q.** For `NC(=O)C1CCN(c2ncc(-c3cccc(N4CCCC4)c3)s2)CC1`, which Potency is on record?
**A.** The Potency was 11.3 µM (active).

**Q.** With `COc1ccc(C2=Nn3c(nnc3-c3ccccc3O)SC2)cc1` as the molecule, how does the Potency read?
**A.** The Potency was “inactive”.

**Q.** For `O=C(Nc1cncc(NC(=O)c2cccs2)c1)c1cccs1`, which Potency is on record?
**A.** The Potency was “inactive”.

**Q.** `N#Cc1cc(C2=Nc3ccc(Br)cc3NC(=O)C2)ccn1` was tested. Which Potency did it give?
**A.** The Potency was “inactive”.

**Q.** For `COc1cc(O)c(C(CC(=O)N2CCCC(C(C)C)C2)c2ccc3c(c2)OCO3)c(OC)c1` (stereo not drawn), which Potency is on record?
**A.** The Potency was “inactive”.
